# Compounds with a hit are over-represented: about 1.1% of the library has one in this group of screens.
# Y pestis TopoI: blocks Yersinia pestis topoisomerase I activity; hit rate 0.064% among 360,000; Y. pestis Topo-I cleavage product accumulation, plate reader; activity, % at 10 µM; in the data active = activity above about 50%, passing the limit was not always enough
# Mtb betalactam: beta-lactam sensitization of Mtb H37Rv | M. tuberculosis H37Rv growth with meropenem, percent inhibition | inhibition, % at 25 µM | hit rate 0.27% among 330,000; call rule not given here;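 also: growth measured after seven days incubation then overnight dye step; 0% = bacteria only wells and 100% = bacteria with antibiotic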
# CCHFV vOTU inh: blocks the CCHF virus ovarian tumor domain protease | inhibition, % at 11.5 µM | CCHFV vOTU protease, Pep-AMC fluorescence | AID 651958 | hit rate 0.55% among 370,000; in the data active = inhibition above about 30%; also: 0% = vehicle wells with enzyme and 100% = no enzyme wells
# RecA intein inh: blocks M. tuberculosis RecA intein splicing. AID 2221. cell-free RecA intein splicing, fluorescence. P9WHJ3. hit rate 0.75% among 290,000. inhibition, % (concentration not given with the values); in the data active = inhibition above about 30%;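 also: 0% = vehicle wells and 100% = reference inhibitor control wells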
# Target sequence (P9WHJ3 whole entry, looked up): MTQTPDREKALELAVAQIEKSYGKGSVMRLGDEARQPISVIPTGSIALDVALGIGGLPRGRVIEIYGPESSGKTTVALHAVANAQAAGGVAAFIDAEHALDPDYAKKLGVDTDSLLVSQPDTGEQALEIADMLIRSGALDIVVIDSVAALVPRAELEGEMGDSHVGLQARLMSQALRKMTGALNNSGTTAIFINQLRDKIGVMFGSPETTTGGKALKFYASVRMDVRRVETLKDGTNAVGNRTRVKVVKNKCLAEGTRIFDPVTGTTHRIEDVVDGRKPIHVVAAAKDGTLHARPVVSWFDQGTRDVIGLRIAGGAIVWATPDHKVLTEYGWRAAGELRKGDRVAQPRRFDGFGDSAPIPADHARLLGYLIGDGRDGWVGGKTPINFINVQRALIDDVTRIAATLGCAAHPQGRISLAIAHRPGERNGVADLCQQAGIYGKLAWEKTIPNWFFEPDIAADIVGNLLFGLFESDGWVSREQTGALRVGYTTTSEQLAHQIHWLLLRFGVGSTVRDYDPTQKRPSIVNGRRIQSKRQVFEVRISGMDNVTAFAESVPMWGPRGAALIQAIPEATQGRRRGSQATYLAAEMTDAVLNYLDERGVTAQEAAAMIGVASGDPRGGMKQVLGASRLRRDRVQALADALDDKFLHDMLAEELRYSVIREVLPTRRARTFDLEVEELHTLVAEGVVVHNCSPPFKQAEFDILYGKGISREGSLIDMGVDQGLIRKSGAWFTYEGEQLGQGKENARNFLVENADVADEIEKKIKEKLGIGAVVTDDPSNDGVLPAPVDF
# BioA inh: blocks M. tuberculosis BioA enzyme activity; purified M. tuberculosis BioA enzyme, plate reader; inhibition, % at 9.99 µM; hit rate 0.096% among 360,000; AID 602481; in the data active = inhibition above about 40%
# BJeLR viability: kills HRASV12-expressing BJeLR cells. inhibition, % (concentration not given with the values). BJeLR (HRASV12) viability, CellTiter-Glo ATP luminescence, 48 h. hit rate 0.17% among 300,000; in the data active = inhibition above about 50%
# * = called active by the depositor; x = no result given; ! = not confirmed by another sample.
SMILES,Y pestis TopoI,Mtb betalactam,CCHFV vOTU inh,RecA intein inh,BioA inh,BJeLR viability
CC(C)(C)c1[nH]nc2c1C(c1ccoc1)C(C#N)=C(N)O2 (stereo unspecified),5,0,2,56*,-1,-1
O=C(CCl)N=c1sccn1Cc1ccccc1Cl,1,99,-11,19,6,110*
Cc1ccc(NC(=O)COc2cccc(/C=C3\SC(=S)N(CCC(=O)O)C3=O)c2)cc1Cl,4,7,0,31*,x,3
Cc1cc(C(=O)COC(=O)CC2Sc3ccccc3NC2=O)c(C)n1-c1cccc(C(F)(F)F)c1 (stereo unspecified),44,7,0,5,-2,-6
NS(=O)(=O)c1ccc(NC(=O)c2cc(-c3cccs3)nc3ccccc23)cc1,21,-5,-25,0,x,63*
Cc1ccc(-n2ncc(Br)c(Br)c2=O)cc1,0,x,x,67*,2,-9
CC(C)CCOP(=O)(c1ccc(N(C)C)cc1)C(O)c1ccccc1F (stereo unspecified),9,-2,6,1,1,3
O=C(O)c1ccc(-n2c(=O)c3ccccc3c3ccccc3c2=O)cc1,8,7,-1,32*,x,-1
CCCCCCCCN1C(=O)[C@@H](CC(=O)NCCCC)C[C@@]2(C(=O)OC)C1=C[C@H](COCc1ccccc1)O[C@@H]2C,x,x,29,x,x,x
O=C(CCl)N=c1sccn1Cc1ccc(Cl)cc1Cl,14,100,-5,44*,x,1
O=[N+]([O-])c1cnc(Sc2ccncn2)s1,-4,71,-8,4,-3,62*
CC(NC(=O)COC(=O)C1CCN(c2ccc(C(F)(F)F)cn2)CC1)c1ccccc1 (stereo unspecified),20,x,18,x,1,x
CCC(=O)Nc1sccc1C(=O)OC,-8,-8,x,0,x,2
Cc1ccc(C(=O)N/N=C/c2ccoc2)cc1C,-2,0,-1,4,49*,11
COC(=O)c1ccc(-c2nc(O)c(C)s2)cc1,-1,4,5,2,0,-1
O=C(O)COc1ccccc1C(Nc1cccnc1)c1cc(Cl)c2cccnc2c1O (stereo unspecified),1,x,x,41*,x,7
CC(C)c1[nH]nc2c1C(c1cccnc1)C(C#N)=C(N)O2 (stereo unspecified),3,-3,-6,43*,1,-8
O=S(=O)(Nc1cccc2ccccc12)c1ccccc1,3,-1,-2,0,x,2
O=C(C[C@H]1CC[C@H]2[C@@H](COC[C@H](O)CN2C(=O)Cc2ccccc2)O1)NC1CCCC1,x,x,x,x,2,x
O=C(NCc1cccnc1)/C(=C/c1ccc(-c2ccc(Cl)cc2)o1)S(=O)(=O)c1ccccc1,5,99,-8,35*,0,21
O=C(C[C@@H]1C[C@H]2c3cc(NS(=O)(=O)c4ccc(F)cc4)ccc3O[C@H]2[C@H](CO)O1)NCc1ccc(Cl)cc1,x,x,x,x,0,x
COc1cccc(CNC(=O)C[C@@H]2CC[C@@H](NC(=O)C3CC3)[C@H](CO)O2)c1,x,x,x,x,4,x
Nc1ccc(O)c2c1C(=O)c1ccccc1C2=O,11,3,4,42*,-2,16
CN1C(=O)c2cc(NC(=O)c3cc(F)cc(F)c3)ccc2OC[C@H]2O[C@H](CC(=O)O)CC[C@H]21,x,x,x,x,0,x
COc1ccc(CN2CCNC(=O)C2CC(=O)N(C)Cc2ccncn2)c(OC)c1 (stereo unspecified),4,4,2,31*,0,-3
SMILES,Y pestis TopoI,Mtb betalactam,CCHFV vOTU inh,RecA intein inh,BioA inh,BJeLR viability
CN(Cc1ccc(Cl)cc1)C(=O)CCl,-2,99,-11,63*,-1,-4
C[C@@H]1CN([C@H](C)CO)C(=O)Cc2cc(NC(=O)C3CCCCC3)ccc2O[C@@H]1CN(C)CC1CC1,x,x,x,x,0,x
O=C(Cc1ccncc1)Nc1ccc2c(c1)[C@H]1C[C@@H](CC(=O)NC3CCCC3)O[C@H](CO)[C@H]1O2,x,x,x,x,-2,x
COc1ccc(N2C(=O)/C(=C/c3ccc(C)o3)C(=O)NC2=S)cc1,0,x,-10,2,1,51*
Cc1ccc(S(=O)(=O)NC(C)CCc2ccccc2)cc1 (stereo unspecified),1,-3,31*,3,0,-10
N#C/C(=C\c1cccc(NC(=O)c2ccccc2Cl)c1)C(=O)NCCc1ccccc1,1,-2,-8,36*,x,-2
Cc1ccc(C(=O)CNc2cccc(Cl)c2)cc1,65*,2,3,2,-1,5
Cc1ccc(-c2cc(-c3nnc(SCC(=O)Nc4ccc(OCc5ccccc5)cc4)n3N)[nH]n2)cc1,x,x,-4,x,x,x
Cc1ccc(-n2nc(C)c3c2OC(N)=C(C#N)C3c2ccoc2)cc1 (stereo unspecified),-2,3,-9,71*,-2,1
O=C1OCCN1C(=O)[C@H]1[C@H](c2ccc([N+](=O)[O-])cc2)C(c2ccc(F)cc2)=NN1c1ccc(Br)cc1,-7,x,32*,x,-1,x
C=CCN1C(c2cccc(C(F)(F)F)c2)=CS/C1=C(/C#N)c1nnc(N2CCOCC2)n1-c1ccccc1,11,-7,12,1,-3,7
CN1CCc2cc3c(c4c2[C@H]1[C@H](O)c1ccccc1-4)OCO3,-10,100,37*,-10,1,9
COc1ccc(NC(=O)N2C[C@H](O)COC[C@H]3O[C@H](CC(=O)N4CCCCC4)CC[C@@H]32)cc1,x,x,x,x,0,x
COc1ccc(CC(=O)N/N=C(/C)CC(=O)N(C)c2ccccc2)cc1,-4,-5,-1,30*,x,-9
Cc1noc(C)c1NC(=O)N(C)C[C@H]1OCCCC[C@@H](C)Oc2ccc(NS(=O)(=O)c3ccc(Cl)cc3)cc2C(=O)N([C@@H](C)CO)C[C@@H]1C,x,x,x,x,-1,x
CCCCCCCNC(=O)C1(CC2CC(c3cccc(Br)c3)=NO2)CCN(C(=O)OC(C)(C)C)CC1 (stereo unspecified),3,-7,11,1,0,0
CCOC(=O)c1cnc(-c2ccccc2)nc1C(F)(F)F,-9,-4,-7,-1,-1,-7
O=C(CC1CC1)N1CC[C@@H]2[C@H]1c1cc(-c3cccc(F)c3)ccc1N[C@@H]2CO,x,x,x,x,-1,x
COCCCNC1=C(Cl)C(=O)c2ccccc2C1=O,-7,4,12,19,3,1
CC#CC[N+](C)(C)CCCCCCCC,-5,-17,0,1,1,13
CO[C@H]1CN(C)C(=O)c2cc(NS(=O)(=O)c3cccc(F)c3)ccc2OC[C@H](C)NC[C@@H]1C,x,x,x,x,2,x
C[C@@H]1CN([C@H](C)CO)S(=O)(=O)c2ccc(Br)cc2O[C@H]1CN(C)S(=O)(=O)c1ccccc1,x,x,x,x,5,x
Cc1cccc(S(=O)(=O)Nc2cccc3c2C(=O)c2ccccc2-3)c1,-2,-1,16,-1,1,1
CCOC(=O)c1ccc(N2C(=O)c3n[nH]c(C)c3C2c2ccco2)cc1 (stereo unspecified),15,-8,-1,3,3,3
